For 5 molecules, composite z-score and z-score results are on record in PubChem BioAssay.

A short description of assay [1]: small molecules captured by biotinylated probe aFSTL3 – biochemical, small-molecule microarray, fluorescence 635/667, stem cell growth factor project, primary screen (AID 1064).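 Note: measures binding of the biotinylated anti-FSTL3 antibody to printed compounds.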 The settings on record: higher = more signal.
Assay [2] can be described thus: binders from COS7 lysate, DM2A8 probe, primary screen, torsin A project, cell lysate, small-molecule microarray, fluorescence 635/667 (AID 1065). The settings on record: higher = more signal, COS7 lysate expressing mutant human TOR1A.
The nature of assay [3]: small molecules captured by biotinylated probe aFGF2 – biochemical, small-molecule microarray, fluorescence 635/667, stem cell growth factor project, primary screen (AID 1067).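 Note: measures binding of biotinylated aFGF2 protein to printed compounds on slides; z-score merges feature fluorescence and signal-to-noise across triplicate slides.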 The following applies: higher = more signal.
Assay [4] is described as follows: small molecules captured by biotinylated probe aFGF10 – biochemical, small-molecule microarray, fluorescence 635/667, stem cell growth factor project, primary screen (AID 1071).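 Note: score merges 667 nm spot intensity and signal to noise from triplicate slides.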 The following applies: higher = more signal.
The target in assay [5] is Neurogenic locus notch homolog protein 2 (Homo sapiens) (UniProt Q04721). Briefly: small molecules binding Notch2 protein – biochemical, small-molecule microarray, 635 nm fluorescence, stem cell growth factors, primary screen (AID 1073). The following applies: higher = more signal.
For assay [6], the target named is Pro-neuregulin-1, membrane-bound isoform (Homo sapiens) (UniProt Q02297). Description: small molecules binding neuregulin-1 protein – biochemical, small-molecule microarray, fluorescence 635/667, psychiatric disease protein project, primary screen (AID 1075).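 Note: score combines 667 nm spot fluorescence with signal to noise.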 The following applies: NRG1 binding, 635 nm fluorescence, higher = more signal.
The test system of assay [7] is Neuregulin-1 EGF-like domain. Briefly: small molecules binding NRG1 EGF domain – biochemical, small-molecule microarray, 635 nm fluorescence, primary screen (AID 1081).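 Note: binding of the protein to compounds printed on small-molecule microarray slides.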 The settings on record: higher = more signal.
Assay [8] can be described thus: FRG1 expression reporter modulators in myotubes – cell-based, C2C12 myotubes, firefly/Renilla luciferase, luminescence, FRG1 inhibition for FSHD, primary screen (AID 1084). The settings on record: FRG1 promoter luciferase, higher = more signal, called active from +8 up or from −8 down.
Assay [9] in a line: small molecules captured by biotinylated probe aFST – biochemical, small-molecule microarray, fluorescence 635/667, stem cell growth factor project, primary screen (AID 1086).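 Note: score merges 667 nm fluorescence with signal-to-noise of each printed compound spot.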 The following applies: higher = more signal.
Assay [10] can be described thus: binders of probe aHhip on microarray, primary screen, stem cell growth factor project, biochemical, small-molecule microarray, fluorescence 635/667 (AID 1087).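 Note: score merges spot fluorescence at 667nm with spot signal to noise ratio.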 The settings on record: higher = more signal.
Assay [11] has as its system PRMT1 (protein arginine N-methyltransferase 1). Briefly: small molecules binding arginine methyltransferase PRMT1 – biochemical, small-molecule microarray, 635 nm fluorescence, primary screen (AID 1088).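 Note: binding of Prmt1 protein to compounds spotted on small-molecule microarray slides.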 The settings on record: higher = more signal.
Assay [12] can be described thus: growth effects on S. cerevisiae YJM789 – YJM789 clinical isolate, OD600, 24 h, basal, primary screen (AID 1089).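 Note: growth of clinical yeast isolate S. cerevisiae YJM 789 seeded 1000 cells per well; test concentration not given here.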 The following applies: higher = more signal, called active from +8 up or from −8 down.
A short description of assay [13]: S. pombe growth modifiers, basal conditions – strain 972, OD600, 24 h, no modulator, primary screen (AID 1090).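 Note: basal condition with compound alone and no growth modifier present; test concentration not given here.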 The following applies: S. pombe 972 growth, higher = more signal, called active from +8 up or from −8 down.
The nature of assay [14]: budding yeast growth modifiers under rapamycin – strain BY4716, OD600, 96 h, primary screen (AID 1091). Note: test concentration not given here. The settings on record: S. cerevisiae BY4716 + rapamycin, higher = more signal, called active from +8 up or from −8 down.
Assay [15] addresses Torsin-1A-interacting protein 2 (Homo sapiens) (UniProt Q8NFQ8). Description: small molecules binding lysate-expressed LULL1 – cell lysate, human LULL1 lysate, 635/667 nm fluorescence, primary screen (AID 1092).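 Note: probe is lysate of COS7 cells overexpressing human LULL1; score merges per-feature 667 nm fluorescence with signal-to-noise.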 The following applies: small-molecule microarray, hLULL1 lysate binding, 635 nm fluorescence; higher = more signal.
Assay [16] in a line: optical density change of DRC41 E. coli – strain DRC41, OD650, 24 h, E. coli filamentation project, primary screen (AID 1093).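 Note: MC1000 strain lacking acrAB efflux and sulA so SOS filamentation is blocked; test concentration not given here.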 The following applies: E. coli DRC41 growth, higher = more signal, called active from +8 up or from −8 down.
Assay [17] is described as follows: probe aLefty2 binding to arrayed compounds – biochemical, biotinylated probe, 635/667 nm fluorescence, primary screen (AID 1094).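 Note: score merges spot fluorescence near 667 nm with spot signal-to-noise ratio.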 The settings on record: small-molecule microarray, higher = more signal.
Assay [18] relates to Noggin (protein binding on small-molecule microarray). Description: small molecules binding Noggin protein – biochemical, 635/667 nm fluorescence, primary screen (AID 1095).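 Note: score merges 667 nm feature fluorescence with signal to noise over triplicate slides.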 The settings on record: 635 nm fluorescence, higher = more signal.
Assay [19] addresses Neurogenic locus notch homolog protein 3 (Homo sapiens) (UniProt Q9UM47). Briefly: small molecules binding NOTCH3 protein – biochemical, 635/667 nm fluorescence, primary screen (AID 1096). The settings on record: small-molecule microarray, 635 nm fluorescence, higher = more signal.
Assay [20] can be described thus: probe aEGFR binding to arrayed compounds – biochemical, biotinylated probe, 635/667 nm fluorescence, primary screen (AID 1097).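 Note: probe is a biotinylated anti-EGFR antibody binding compounds printed on slides; score combines fluorescence near 667 nm and signal to noise of each spot.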 The following applies: small-molecule microarray, higher = more signal.

Each structure is given as a SMILES string. Calls of active or inactive are those of the source.

Chain of Neurogenic locus notch homolog protein 3 (Homo sapiens) (Q9UM47 whole entry, looked up): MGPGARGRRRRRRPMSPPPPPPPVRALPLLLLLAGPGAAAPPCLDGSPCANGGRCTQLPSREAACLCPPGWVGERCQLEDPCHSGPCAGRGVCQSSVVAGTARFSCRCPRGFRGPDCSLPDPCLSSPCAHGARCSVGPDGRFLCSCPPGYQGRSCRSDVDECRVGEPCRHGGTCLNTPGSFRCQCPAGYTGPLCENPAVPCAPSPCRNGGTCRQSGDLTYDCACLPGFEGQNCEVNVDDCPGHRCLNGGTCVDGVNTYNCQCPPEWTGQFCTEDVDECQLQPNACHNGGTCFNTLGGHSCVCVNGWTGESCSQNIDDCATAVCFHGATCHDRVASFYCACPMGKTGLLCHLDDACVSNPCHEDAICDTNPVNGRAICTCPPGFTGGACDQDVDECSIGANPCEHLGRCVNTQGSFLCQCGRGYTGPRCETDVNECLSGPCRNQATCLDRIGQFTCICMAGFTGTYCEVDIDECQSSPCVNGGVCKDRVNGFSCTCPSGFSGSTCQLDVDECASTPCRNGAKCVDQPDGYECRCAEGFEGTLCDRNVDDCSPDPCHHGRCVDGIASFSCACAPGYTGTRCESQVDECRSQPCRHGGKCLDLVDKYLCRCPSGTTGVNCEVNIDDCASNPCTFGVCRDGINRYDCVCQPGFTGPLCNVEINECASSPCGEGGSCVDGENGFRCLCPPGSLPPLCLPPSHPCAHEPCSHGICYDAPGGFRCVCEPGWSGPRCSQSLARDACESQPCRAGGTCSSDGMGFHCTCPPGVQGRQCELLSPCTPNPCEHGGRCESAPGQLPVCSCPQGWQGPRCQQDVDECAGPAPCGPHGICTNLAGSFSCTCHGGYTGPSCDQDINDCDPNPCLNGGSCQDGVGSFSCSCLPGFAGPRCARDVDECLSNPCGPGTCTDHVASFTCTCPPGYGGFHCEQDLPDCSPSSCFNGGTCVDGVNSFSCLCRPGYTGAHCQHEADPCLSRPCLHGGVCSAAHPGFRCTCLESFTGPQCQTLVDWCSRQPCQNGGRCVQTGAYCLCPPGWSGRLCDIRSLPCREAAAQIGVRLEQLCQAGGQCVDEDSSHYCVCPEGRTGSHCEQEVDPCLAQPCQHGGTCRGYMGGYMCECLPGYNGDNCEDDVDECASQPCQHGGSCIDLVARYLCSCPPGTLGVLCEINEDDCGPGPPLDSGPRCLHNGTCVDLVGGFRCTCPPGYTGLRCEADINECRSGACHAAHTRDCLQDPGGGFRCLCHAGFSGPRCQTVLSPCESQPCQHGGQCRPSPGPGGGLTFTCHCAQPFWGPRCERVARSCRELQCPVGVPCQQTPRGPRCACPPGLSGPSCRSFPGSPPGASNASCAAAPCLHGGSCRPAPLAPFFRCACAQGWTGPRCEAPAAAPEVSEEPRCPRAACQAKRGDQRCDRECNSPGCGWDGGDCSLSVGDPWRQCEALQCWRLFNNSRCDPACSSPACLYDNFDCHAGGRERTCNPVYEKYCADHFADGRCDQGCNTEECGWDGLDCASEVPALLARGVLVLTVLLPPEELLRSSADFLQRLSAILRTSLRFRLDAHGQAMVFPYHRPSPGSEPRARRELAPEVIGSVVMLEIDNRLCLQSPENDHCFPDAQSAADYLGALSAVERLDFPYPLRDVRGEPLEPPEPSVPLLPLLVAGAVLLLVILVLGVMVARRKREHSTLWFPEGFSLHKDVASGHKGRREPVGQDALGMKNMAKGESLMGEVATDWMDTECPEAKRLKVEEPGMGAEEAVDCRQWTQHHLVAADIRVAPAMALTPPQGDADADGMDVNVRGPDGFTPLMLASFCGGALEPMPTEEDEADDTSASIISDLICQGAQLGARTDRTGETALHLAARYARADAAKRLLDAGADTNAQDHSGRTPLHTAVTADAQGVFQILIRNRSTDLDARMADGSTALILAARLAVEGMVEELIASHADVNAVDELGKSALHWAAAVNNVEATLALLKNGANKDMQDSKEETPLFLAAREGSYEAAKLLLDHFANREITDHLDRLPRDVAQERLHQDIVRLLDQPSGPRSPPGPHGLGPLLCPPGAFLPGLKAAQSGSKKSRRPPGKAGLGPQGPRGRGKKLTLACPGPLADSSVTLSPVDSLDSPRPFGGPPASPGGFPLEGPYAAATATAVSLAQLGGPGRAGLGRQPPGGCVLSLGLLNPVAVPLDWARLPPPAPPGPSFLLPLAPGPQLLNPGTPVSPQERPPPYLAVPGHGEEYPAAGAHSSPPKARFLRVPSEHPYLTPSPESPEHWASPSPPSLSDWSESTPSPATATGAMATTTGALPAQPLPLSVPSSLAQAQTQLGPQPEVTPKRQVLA
Chain of Torsin-1A-interacting protein 2 (Homo sapiens) (Q8NFQ8 whole entry, looked up): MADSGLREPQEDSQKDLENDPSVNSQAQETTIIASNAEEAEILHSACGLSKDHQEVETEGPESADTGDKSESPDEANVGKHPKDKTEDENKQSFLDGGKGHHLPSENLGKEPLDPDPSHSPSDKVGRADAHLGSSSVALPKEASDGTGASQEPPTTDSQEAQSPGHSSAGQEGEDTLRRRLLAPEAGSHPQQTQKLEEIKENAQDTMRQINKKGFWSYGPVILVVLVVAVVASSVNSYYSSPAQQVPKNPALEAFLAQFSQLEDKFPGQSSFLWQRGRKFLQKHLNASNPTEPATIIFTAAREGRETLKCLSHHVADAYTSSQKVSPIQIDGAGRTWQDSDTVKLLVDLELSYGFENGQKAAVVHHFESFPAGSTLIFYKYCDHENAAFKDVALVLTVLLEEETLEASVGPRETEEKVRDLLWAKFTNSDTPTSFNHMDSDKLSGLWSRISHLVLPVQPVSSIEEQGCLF
Chain of Pro-neuregulin-1, membrane-bound isoform (Homo sapiens) (Q02297 whole entry, looked up, the tested form may be a part, canonical isoform): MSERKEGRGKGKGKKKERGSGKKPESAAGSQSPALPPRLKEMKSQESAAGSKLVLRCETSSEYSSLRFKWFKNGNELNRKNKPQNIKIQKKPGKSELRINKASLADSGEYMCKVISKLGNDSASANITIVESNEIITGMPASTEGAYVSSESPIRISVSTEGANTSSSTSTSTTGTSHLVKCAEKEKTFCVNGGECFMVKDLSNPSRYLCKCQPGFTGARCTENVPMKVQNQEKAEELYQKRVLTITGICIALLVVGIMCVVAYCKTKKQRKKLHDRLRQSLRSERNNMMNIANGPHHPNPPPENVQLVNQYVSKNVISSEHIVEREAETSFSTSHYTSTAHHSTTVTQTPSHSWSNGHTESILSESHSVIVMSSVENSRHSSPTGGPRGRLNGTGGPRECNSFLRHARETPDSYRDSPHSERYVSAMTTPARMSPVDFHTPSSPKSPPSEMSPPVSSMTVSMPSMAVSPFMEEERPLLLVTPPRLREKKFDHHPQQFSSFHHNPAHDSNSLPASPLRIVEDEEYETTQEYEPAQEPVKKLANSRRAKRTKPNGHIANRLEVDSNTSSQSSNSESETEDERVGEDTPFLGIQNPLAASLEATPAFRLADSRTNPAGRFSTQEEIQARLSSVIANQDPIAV

Turning to `C=CCOC(=O)[C@H]1[C@@H]2C(=O)O[C@@H](c3ccccc3)[C@@H](c3ccccc3)N2[C@@H](c2ccc(OCCOC(=O)[C@H]3C[C@H]4C(=O)N[C@@H](CCCCNC(C)=O)C(=O)N4[C@H]3c3ccc(O)cc3)cc2)[C@]12C(=O)Nc1ccccc12`, the composite z-score in assay [1] is -0.0493; in assay [2], 0.498; in assay [3], -0.0736; in [4], 0.0817; in [5], 0.307; in assay [6], 0.285. Besides, the composite z-score is 0.999 in assay [7]; 0.352 in assay [9]; -0.0994 in [10]; 1.54 in assay [11]; 2.27 in [15]; 0.0557 in assay [17]. For the same molecule, the composite z-score is 1.63 in assay [18], 0.991 in assay [19] and -0.0509 in assay [20]. The z-score in assay [8] is -1.15 (inactive); in assay [12] it was -5.42 (inactive); in assay [13], -1.54 (inactive); in assay [14], 0.491 (inactive); in assay [16] it was 3.05 (inactive).
As for `Cc1cc(C)cc(N2C(=O)CSC2c2cccc([N+](=O)[O-])c2)c1` (stereo not given), the composite z-score in [1] is -0.0703; in assay [2] it was 0.571; in assay [3], -0.0036; in assay [4], 0.887; in assay [5], 1.17; in assay [6] it was 1.4. The composite z-score in [7] was 1.21; in assay [9] it was 0.712; in assay [10], -0.0994; in assay [11], 1.56; in assay [15] it was 2.39; in assay [17] it was 0.154. Moreover, the composite z-score in assay [18] worked out at 0.713; in [19], 1.04; in assay [20], 0.213. Besides, the z-score was 1.07 (inactive) in assay [8]; 0.0032 (inactive) in assay [12]; 0.223 (inactive) in assay [13]; 1.37 (inactive) in [14]; 1.58 (inactive) in assay [16].
In the case of `CN1C(=O)C2C=CC(C(O)c3cccc(O)c3)N(Nc3ccccc3)C2C1=O` (stereo not given), the composite z-score is -0.0512 in [1]; -0.201 in assay [2]; 0.0121 in assay [3]; 0.518 in assay [4]; 0.768 in [5]; 1.9 in [6]. Also, the composite z-score is 1.25 in [7]; 0.495 in assay [9]; 0.0808 in assay [10]; -0.0187 in assay [11]; 0.684 in assay [15]; 0.0004 in [17]. Besides, the composite z-score was 0.215 in assay [18], 0.764 in assay [19] and -0.0251 in [20]. Also, the z-score in assay [8] was 0.737 (inactive); in assay [12] it was 0.637 (inactive); in assay [13] it was 1.62 (inactive); in assay [14] it was 1.1 (inactive); in assay [16], -0.509 (inactive).
Turning to `COCCOC(=O)N1C(=O)[C@@]2(c3cc(C#CCCO)ccc31)[C@H](c1ccccc1OCCO)N1[C@H](c3ccccc3)[C@H](c3ccccc3)OC(=O)[C@H]1[C@@H]2C(=O)Nc1nc2ccccc2s1`, the composite z-score in assay [1] was 0.406; in [2], 1.13; in assay [3], -0.0066; in assay [4], 0.662; in [5] it was 1.42; in [6], 1.51. For the same molecule, the composite z-score in [7] is 1.31; in assay [9], 0.617; in [10] it was -0.254; in assay [11], 1.55; in [15] it was 2.45; in assay [17], -0.0063. In addition, the composite z-score is 1.1 in [18], 1.06 in assay [19] and 0.113 in assay [20]. Besides, the z-score in [8] is 1.47 (inactive); in assay [12], 0.97 (inactive); in assay [13], 1.42 (inactive); in assay [14], 2.76 (inactive); in assay [16] it was 0.0879 (inactive).
With `COc1ccc([Si](C)(C)[C@H]2[C@H](CCn3cc([C@H](O)c4ccccc4)nn3)O[C@@]3(C(=O)N(Cc4ccc(N5C(=O)c6cccc7cccc5c67)cc4)c4ccccc43)[C@@H]2C)cc1`, the composite z-score in assay [1] was 0.193; in [2], -0.241; in assay [3] it was -0.159; in [4], 0.595; in [5], -0.715; in assay [6], 0.45. Moreover, the composite z-score is 1.1 in [7]; -0.403 in assay [9]; -0.0994 in assay [10]; 0.643 in [11]; 0.277 in assay [15]; -0.0674 in assay [17]. Besides, the composite z-score was -0.162 in assay [18], -0.0817 in assay [19] and -0.285 in assay [20]. The z-score is -3.35 (inactive) in assay [8]; 0.642 (inactive) in assay [12]; 1.17 (inactive) in [13]; 2.55 (inactive) in assay [14]; 0.021 (inactive) in [16].
